Measurements reported in PubChem BioAssay.

What was measured:
[1] = target: Tumor necrosis factor receptor superfamily member 10B (Homo sapiens) (UniProt O14763); assay: caspase-8 TRAIL sensitization, hit retest, confirmation, cell-based, NB7+caspase-8, with/without TRAIL, luminescence panel (AID 651596); details: NB7 neuroblastoma + caspase-8, TRAIL sensitization, luminescence viability, with TRAIL, mean of runs, at 10 µM, stronger effect = higher value
[2] = as above; details: NB7 neuroblastoma + caspase-8, without TRAIL, luminescence viability, without TRAIL, mean of runs, at 10 µM

Sequence of Tumor necrosis factor receptor superfamily member 10B (Homo sapiens) (O14763 whole entry, looked up): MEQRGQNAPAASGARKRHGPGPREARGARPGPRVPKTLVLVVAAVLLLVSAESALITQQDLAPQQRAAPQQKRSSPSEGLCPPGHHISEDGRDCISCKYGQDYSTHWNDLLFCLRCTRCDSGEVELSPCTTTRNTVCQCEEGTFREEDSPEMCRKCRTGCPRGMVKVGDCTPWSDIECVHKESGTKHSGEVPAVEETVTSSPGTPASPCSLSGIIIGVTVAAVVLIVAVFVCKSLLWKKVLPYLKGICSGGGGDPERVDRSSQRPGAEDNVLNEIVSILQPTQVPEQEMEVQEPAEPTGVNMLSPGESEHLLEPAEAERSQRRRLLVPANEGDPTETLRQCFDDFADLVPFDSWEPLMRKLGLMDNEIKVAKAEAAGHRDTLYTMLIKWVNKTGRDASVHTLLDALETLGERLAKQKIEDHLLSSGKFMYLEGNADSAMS

SMILES	activity [1]	activity [2]
O=C(Nc1ccc(-c2nc3ccccc3o2)cc1)C1CCCO1 (stereo unspecified)	51.7%	43%
Cn1c(-c2ccc(Br)o2)nc2ccccc21	57.9%	61.8%
Cc1ccc2oc(-c3ccccc3)c(C(=O)O)c(=O)c2c1	29.9%	39.2%
C#Cc1cccc(Nc2nc(NCc3ccccc3OC)nc3ccsc23)c1	52.1%	37.5%
COC(=O)c1ccc2nc(NC(=O)C(C)(C)C)sc2c1	93.2%	91.2%
Nc1nc(N)c2c(ccc3nccc32)[nH]1	73.3%	78.7%
COc1ccc(-c2cc(C(=O)N3CCCC3)no2)cc1	64.9%	59.8%
CC(C)c1ccc(OCc2cccc(C(=O)N/N=C/c3cccnc3)c2)cc1	47.6%	45.3%
O=C(NNC(=O)c1cc(OCC(F)(F)F)ccc1OCC(F)(F)F)c1cccc(C(F)(F)F)c1	50.6%	44.2%
CC(=O)n1cc(N(C(=O)CCl)c2ccc(Cl)cc2)c2ccccc21	98.5%	98.9%
CC(c1ccco1)N(C(=O)COc1ccc(Cl)cc1Cl)c1ccccn1 (stereo unspecified)	-4.47%	10.2%
O=C(Nc1nc2ccccc2s1)c1ccc(OCC2CCCO2)cc1 (stereo unspecified)	73.5%	67%
Cc1ccsc1/C=C/c1ccc2ccccc2n1	42.2%	30.9%
c1ccc2c(c1)COc1c3cc4c(cc3nn1-2)OCO4	67.7%	53.8%
COc1ccc2nc(-c3cccc(N)c3)[nH]c2c1	55.8%	41.4%
CCCOc1ccc(-c2cn3ccccc3n2)cc1	92.7%	91.2%
CCCCCCc1cc2cc(C(=O)Nc3ccc(OC)cc3)c(=O)oc2cc1O	36%	32.5%
Nc1c(-c2ccccc2)cnc2c(-c3ccccc3)cnn12	73.7%	77.2%
C#CCN(C[C@@H]1[C@@H](OC(=O)Nc2cccs2)[C@@H](OC(=O)Nc2cccs2)Cn2c(=O)ccc(=O)n21)S(=O)(=O)c1ccc(C)cc1	96.5%	95.8%
CCS(=O)(=O)c1ncc(Cl)c(C(=O)Nc2ccc(S(=O)(=O)N(C)c3ccccc3)cc2)n1	99.2%	99.7%
CCCCn1c(SCC(=O)Nc2nnc(CC)s2)nc2c1c(=O)n(C)c(=O)n2C	68%	70.1%
Cc1ccc2nc(-c3ccc(NC(=O)COC(=O)c4ccc([N+](=O)[O-])o4)cc3)sc2c1	70.1%	69.9%
Cc1ccc(C(=O)N/N=C\c2cccc(OC(=O)c3cccc(F)c3)c2)cn1	37.2%	36.8%
COc1ccc(OCC(=O)N/N=C(\C)c2cc3ccccc3o2)cc1	62.8%	70.2%
COC(=O)c1ccccc1NC(=O)c1cc(-c2ccc(O)cc2)on1	15.1%	27.9%

SMILES	activity [1]	activity [2]
CC(/C=N/NC(=O)c1n[nH]c2c1CCC2)=C\c1ccccc1	48.1%	68.9%
CC(C)CC(=O)Nc1nc2c(c(=O)[nH]1)CCCC2	69.3%	66.5%
Clc1ccc2nc(-c3ccccc3)cn2c1	72.7%	74.1%
Fc1ccc(/C=N/Nc2nc(-c3cccnc3)nc3ccccc23)cc1	50.8%	19.2%
CC(=O)CSc1ccc(-c2nc3ccccc3[nH]2)cn1	92.1%	92.5%
Nc1nn2cc(-c3ccc(Br)cc3)nc2c2ccccc12	53.9%	47.2%
C/C(Cn1nnc([N+](=O)[O-])n1)=N\NC(=O)c1ccc(O)cc1	50.4%	48.3%
Cc1ccc(C(=O)N/N=C\c2ccccc2[N+](=O)[O-])cn1	47.5%	43.6%
Cc1nc(NC(=O)c2cc3ccccc3o2)sc1C	80.8%	79.8%
COc1ccc2nc(-c3ccccc3)[nH]c2c1	57.3%	65.5%
O=C(Oc1cccc(/C=N/NC(=O)c2ccccn2)c1)c1ccc([N+](=O)[O-])cc1	42.9%	20.2%
NC1=NC[C@H](CC2CCCCC2)N1CCc1cc(C(F)(F)F)cc(C(F)(F)F)c1	40.9%	80%
COc1ccc(-c2cc(=O)c3ccccc3s2)cc1	61.2%	62%
O=C(CC1SC(=Nc2ccccc2F)N(CCN2CCOCC2)C1=O)Nc1ccc(F)cc1F (stereo unspecified)	-3.85%	-7.28%
CCOc1ccc(OCC(=O)N(CCC2=CCCCC2)c2c(N)n(Cc3ccccc3)c(=O)[nH]c2=O)cc1	48.6%	1.7%
Cc1ccccc1/C=C/c1nc2ccccc2c(=O)[nH]1	56.1%	58.7%
Cc1ccc(NC(=O)COc2ccccc2[N+](=O)[O-])nc1	60.5%	62.8%
CCOc1ccc2nc(NC(=O)c3ccco3)sc2c1	74.4%	69.8%
Nc1ccc(-c2ncc(-c3ccccc3)o2)cc1	28.2%	29.8%
OC(c1cc(-c2cccc(Cl)c2)nc2ccccc12)C1CCCCN1 (stereo unspecified)	71.2%	82.1%
COc1ccccc1/C=C/C(=O)Nc1ccc2c(c1)OCCO2	66.6%	73.5%
CCN(CC)C(=O)c1nn(-c2ccccc2)c2c1C1CCC2(C)C1(C)C (stereo unspecified)	15.1%	8.65%
C#CC(=O)N(c1cccc(OC)c1)C(C(=O)NC1CCCC1)c1cccs1 (stereo unspecified)	99.4%	99.5%
CCOc1ccc(/C=N/Nc2ccccn2)cc1	53.4%	41.2%
NC(=O)c1ccsc1NC(=O)c1coc2ccccc2c1=O	36.1%	33.8%

SMILES	activity [1]	activity [2]
CSc1nnc(NC(=O)c2nc(S(=O)(=O)Cc3ccccc3)ncc2Cl)s1	83.6%	77.9%
Cc1ccnc(NC(=O)c2sc3ccccc3c2Cl)c1	91.6%	90.8%
N=c1oc2cc(O)ccc2cc1C(=O)Nc1ccc(Cl)cc1	34.3%	39.3%
O=C(NC(=S)Nc1ccc(Br)cn1)c1cccs1	71.7%	73.2%
O=C(Oc1c(CN2CCOCC2)cc(Cl)c2cccnc12)c1ccccc1Br	53.5%	52.8%
O=C(COc1ccc(/C=N/NC(=O)c2cc3ccccc3o2)cc1Br)Nc1ccccc1	93%	96.8%
CCOC(=O)NC(=O)CSc1nc(C)cc(C)c1C#N	71%	61.4%
C/C(=N\Nc1nc(C)cc(-c2ccccc2)n1)c1cccc(N)c1	41.5%	32.7%
CSc1ccc(/C=N/NC(=O)c2cccc(O)c2)cc1	78.8%	71%
O=C(NCCc1cccc(Cl)c1)c1ccc2c(c1)OCO2	47.7%	39.4%
Cc1nc2cc(NC(=O)Nc3nccs3)ccc2n1C	63.5%	60.8%
CC(/C=N/NC(=O)c1ccco1)=C\c1ccccc1	73.5%	71.2%
COc1ccc2c(=O)c(-c3nc(C)cs3)coc2c1	69.9%	71.6%
O=c1[nH]c(/C=C/c2ccccc2Cl)nc2ccccc12	75.5%	65.7%
COc1ccc2nc(N3C(=O)CNC3=S)sc2c1	51.8%	49.4%
C=CCOn1c(C)c(C(C)=O)c2c3no[n+]([O-])c3ccc21	53.5%	64.2%
COc1ccc(/C=N/Nc2cc(C)nc3ccc(Br)cc23)cc1	61%	78%
COc1ccc2nc(Nc3nc(-c4cc5ccccc5oc4=O)cs3)sc2c1	50.4%	47.4%
Cn1c(/C=C/c2ccc([N+](=O)[O-])o2)nc2ccccc2c1=O	50.8%	73.9%
C=Cc1ccc(Cn2c(C)c(C(=O)NCc3ccc(Cl)c(Cl)c3)sc2=O)cc1	91.2%	68%
c1ccc(-n2nnc3c(N4CCOCC4)ncnc32)cc1	74.7%	74.7%
Cc1ccc(C(=O)NC2CCCCCCC2)c(Cl)c1	62.7%	53.6%
COc1ccc(OC)c(S(=O)(=O)Nc2ccc(-c3ccc4nncn4n3)cc2)c1	57.5%	59.3%
CN1C(=O)c2ccccc2C(C(=O)NCCCN2CCCC2)C1c1c[nH]c2ccccc12 (stereo unspecified)	45.5%	55.5%
Cn1sc(NC(=O)c2ccc(Cl)cc2)nc1=O	68.4%	67%

SMILES	activity [1]	activity [2]
O=[N+]([O-])c1cc(S(=O)(=O)N2CCCCCC2)ccc1F	83.9%	72.6%
Cc1ccc(-c2nn(-c3ccccc3)cc2NC(=O)CCl)cc1	94%	95%
O=C(CSc1nnc(NC(=O)c2ccccc2)s1)NCC1CCCO1 (stereo unspecified)	60.9%	63.2%
COc1cc(OC)cc(C(=O)Nc2ccc3c(c2)OCCO3)c1	47.1%	43.8%
Nc1ccc(-c2nc3ncccc3o2)c(Cl)c1	43.9%	32.2%
COc1cccc(/C=N/Nc2nn3cnnc3c3ccccc23)c1	62%	61.4%
CCn1c(=O)c([N+](=O)[O-])c(Cl)c2ccccc21	83.6%	70.1%
O=c1[nH]c(Nc2nc3ccccc3o2)nc2c1CCCC2	79.8%	57%
COC(=O)c1cc(OCC(=O)Nc2ccc3c(c2)CCC3)cc(C(=O)OC)c1	-14.7%	-57.5%
Cc1cccc(N(Cc2ccccc2)C(=O)CCl)c1	99%	99.1%
O=C(Cn1ncc(Cl)c(Cl)c1=O)c1ccc2c(c1)OCCO2	39.7%	76%
Nc1c2c(nc3sc4c(c13)CCCCC4)CCCCC2	48.1%	47.8%
CC(=O)n1cc(N(C(=O)CCl)c2ccc([N+](=O)[O-])cc2)c2ccccc21	97.8%	99.3%
O=C(/C=C/C(Cl)(Cl)Cl)Nc1ccc(Cl)cc1	98.8%	98.9%
O=C(CC1CCCC1)Nc1nc2ccccc2[nH]1	49.7%	62.4%
CCOC(=O)C1=CCN(S(=O)(=O)c2ccccc2C)C1c1ccc(Cl)cc1 (stereo unspecified)	10.1%	-8.28%
COc1ccc2c(c1OC)C(=O)N(c1cccc(C)c1)C2	66.9%	57.9%
O=c1c2c(-c3ccccc3)csc2nc2c3ccccc3c(NCCN3CCOCC3)nn12	89.5%	90.1%
O=C(Nc1ccc2ccccc2c1)c1ccc(Cl)cc1Cl	63.9%	60.5%
COc1ccc2[nH]c(-c3ccc(C)cc3)cc(=O)c2c1	87.4%	87.8%
CC(=O)Nc1sc(C)c(C)c1C(=O)OCC(=O)N(CC(C)C)c1c(N)n(Cc2ccccc2)c(=O)[nH]c1=O	97.5%	98.9%
CN(C)c1ccc(-c2nc3ccccn3c2/N=C/c2ccc(Br)cc2)cc1	69.3%	47%
COc1ccc(-c2sc3ccccc3c2-c2ccc(OCCN(C)C)cc2)cc1	52.4%	73.6%
